Reference: PubChem BioAssay
“And” between values parts separate entries of the source, which are not always exact repeats. Equal entries are not always repeated. The source made the active and inactive calls. Unless noted, no stated cut-off is given here; in the data, active means inhibition above about 80%; inactive means the rest.

Tests used:
[1] = growth inhibition, single agents and combos, ICB984, cell-based, cisplatin or BGB combos, synergistic combos for chromothripsis tumors (AID 1671451; call rule not given here;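 further: cells exposed for 96 hours before readout; 0% = vehicle DMSO and 100% = killing by high DMSO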); conditions: ICB984 medulloblastoma cells, drug combinations, stronger effect = higher value
[2] = growth inhibition, single agents and combos, LFS_MB_1R, cell-based, cisplatin or BGB combos, synergistic combos for chromothripsis tumors (AID 1671452); conditions: LFS_MB_1R medulloblastoma cells, stronger effect = higher value;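 further: cells exposed for 96 hours before readout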
[3] = growth inhibition, single agents and combos, HTB85, cell-based, BGB or cisplatin IC20 combos, synergistic combos for chromothripsis tumors (AID 1671453); conditions: HTB85 osteosarcoma cells, drug combinations, stronger effect = higher value;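 further: cells exposed for 96 hours before readout; 0% = vehicle DMSO and 100% = high DMSO killing control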
[4] = growth inhibition, single agents and combos, CRL2098, cell-based, BGB or cisplatin IC20 combos, synergistic combos for chromothripsis tumors (AID 1671454); conditions: CRL2098 osteosarcoma cells, drug combinations, stronger effect = higher value;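 further: cells exposed for 96 h before readout; 0% = vehicle DMSO and 100% = killing by high DMSO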
[5] = growth inhibition, single agents and combos, HD-MB03, cell-based, BGB or cisplatin IC20 combos, synergistic combos for chromothripsis tumors (AID 1671455; in the data active means inhibition above about 83%;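 further: 0% = vehicle DMSO and 100% = high DMSO as cytotoxic control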); conditions: HD-MB03 medulloblastoma cells, stronger effect = higher value
[6] = growth inhibition, single agents and combos, UWB1.289, cell-based, BGB or cisplatin combos, synergistic combos for chromothripsis tumors (AID 1671456); conditions: UWB1.289 ovarian carcinoma cells, stronger effect = higher value;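 further: cells exposed to compound for four days; 0% = vehicle DMSO and 100% = killing by high DMSO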
[7] = growth inhibition, single agents and combos, LFS_MB_2R, cell-based, cisplatin combos, synergistic combos for chromothripsis tumors (AID 1671457); conditions: LFS_MB_2R medulloblastoma cells, stronger effect = higher value;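 further: cells exposed to compound for four days before readout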
[8] = growth inhibition, MDA-MB-436, cell-based, BGB or cisplatin combos, synergistic combos for chromothripsis tumors (AID 1671458; call rule not given here;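 further: cells exposed for 96 hours; 0% = vehicle DMSO and 100% = killing by high DMSO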); conditions: MDA-MB-436 breast carcinoma growth inhibition, drug combinations, stronger effect = higher value
[9] = UWB1.289_BRCA1 ovarian cancer growth, cell-based, BGB or cisplatin combinations (AID 1671459); conditions: UWB1.289 BRCA1 ovarian carcinoma, drug combinations, stronger effect = higher value
[10] = BT084 cell growth, single and combined drugs, ICGC_MB145, cisplatin and BGB IC40 combos (AID 1671461); conditions: BT084 medulloblastoma cells, drug combinations, stronger effect = higher value;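 further: cells exposed to drugs for 96 hours; 0% = vehicle DMSO and 100% = high DMSO full killing control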
[11] = RCMB18 cell growth, single agent and combined, cisplatin and BGB IC40 combos (AID 1671462); conditions: RCMB18 medulloblastoma cells, stronger effect = higher value;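 further: cells exposed to compound for four days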
[12] = CRL1545 cell growth, single agent and combined, cisplatin and BGB IC20 combos (AID 1671464); conditions: CRL1545 osteosarcoma cells, stronger effect = higher value;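 further: cells exposed to compound for 96 hours before readout; 0% = vehicle DMSO and 100% = high DMSO killing control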
[13] = measured here: combination with cisplatin, at 0.5 µM
[14] = measured here: combination with cisplatin, at 5 µM

Q: Which results are given for `CCOC(=O)NCCCC(=O)NCCc1ccccc1`?
A: inhibition ([1]; BGB IC40 combo, at 0.005 µM): -29.1% and -31.3%; inhibition ([1]; BGB IC40 combo, at 0.05 µM): -30% and -50.9%; inhibition ([1]; at 0.5 µM): -27.9% (inactive) and -27.3% (inactive); inhibition ([1]; cisplatin combo, at 0.05 µM): -36.7% and -56.9%; inhibition ([1]; cisplatin combo, at 0.5 µM): -28.4% and -31.6%; inhibition ([1]; cisplatin combo, at 5 µM): -21.8% and -22.7%; inhibition ([1]; measured here: 5 uM single agent, at 5 µM): -34% and -5.68%; inhibition ([2]; at 0.5 µM): -35.7% (inactive) and -30.1% (inactive); inhibition ([2]; measured here: combination with BGB IC40, at 0.05 µM): -32.7% and -26.4%; inhibition [2, 13]: -69.3% and -37.1%; inhibition [2, 14]: -41.3% and -32.8%; inhibition ([3]; at 0.5 µM): -20.7% (inactive) and -9.16% (inactive); inhibition ([3]; measured here: with BGB IC20, at 0.5 µM): -7.26% and 6.66%; inhibition ([3]; measured here: with BGB IC20, at 5 µM): -10.7% and -19.1%; inhibition ([3]; measured here: with cisplatin IC20, at 0.5 µM): -27.1% and -24.2%; inhibition ([3]; measured here: with cisplatin IC20, at 5 µM): 18% and -25.8%; inhibition ([3]; single agent, at 5 µM): -17.5% and -2.77%; inhibition ([4]; at 0.5 µM): -89.4% (inactive) and -48.9% (inactive); inhibition ([4]; measured here: combination with BGB at IC20, at 0.5 µM): -73.5% and 13.5%; inhibition ([4]; measured here: combination with cisplatin at IC20, at 0.5 µM): -117% and -69.6%; inhibition ([5]; at 0.5 µM): -22.5% (inactive) and -0.04% (inactive); inhibition ([5]; measured here: combo with BGB at IC20, at 0.5 µM): -19.9% and -14.2%; inhibition ([5]; measured here: combo with cisplatin at IC20, at 0.5 µM): -31.5% and 17.9%; inhibition ([6]; at 0.5 µM): -19.7% (inactive) and -14.9% (inactive); inhibition ([6]; measured here: inhibition with BGB combination, at 0.05 µM): -30.7% and -21.8%; inhibition ([6]; measured here: inhibition with cisplatin combination, at 0.05 µM): -28.1% and -20.9%; inhibition ([7]; at 0.5 µM): -12.3% (inactive) and -24.7% (inactive); inhibition [7, 13]: -9.92% and -32%; inhibition [7, 14]: -15.4% and -22.8%; inhibition ([8]; at 0.5 µM): -30.7% (inactive) and -10.1% (inactive); inhibition ([8]; measured here: BGB combination, at 0.5 µM): -24.7% and -2.6%; inhibition ([8]; measured here: BGB combination, at 5 µM): -6.13% and -14.1%; inhibition ([8]; measured here: cisplatin combination, at 0.5 µM): -47% and -19.2%; inhibition ([8]; measured here: cisplatin combination, at 5 µM): -39.2% and -16.3%; inhibition ([9]; BGB combination, concentration series, at 5 µM): -32.5% and 1.48%; inhibition ([9]; at 0.5 µM): -24.6% (inactive) and -10.6% (inactive); inhibition ([9]; cisplatin combination, concentration series, at 5 µM): -5.77% and 15.9%; inhibition ([10]; at 0.5 µM): -9.48% (inactive) and -15.9% (inactive); inhibition ([10]; cisplatin combination, at 0.5 µM): -0.569% and -16.9%; inhibition ([10]; cisplatin combination, at 5 µM): -138% and -1.29%; inhibition ([10]; measured here: BGB IC40 combination 0.05 uM, at 0.05 µM): -26.7% and -17.1%; inhibition ([10]; single agent, at 5 µM): -8.38% and 9.97%; inhibition ([11]; at 0.5 µM): -8.55% (inactive) and -27.8% (inactive); inhibition ([11]; cisplatin combo, at 5 µM): 7.25% and -23.2%; inhibition ([11]; measured here: BGB IC40 combination, at 0.05 µM): -14% and -29.5%; inhibition [11, 13]: 4.17% and -12.7%; inhibition ([11]; single agent, at 5 µM): -2.65% and -61.4%; inhibition ([12]; at 0.5 µM): -24.2% (inactive) and -17.6% (inactive); inhibition ([12]; measured here: with BGB IC20 combination, at 0.5 µM): -40% and -29.3%; inhibition ([12]; measured here: with cisplatin IC20 combination, at 0.5 µM): -18.2% and -11.8%; inhibition ([12]; single agent, at 0.05 µM): -24.2% and 17.5%; inhibition ([12]; single agent, at 5 µM): 9.21% and -20.7%
